Experimental data as given in PubChem BioAssay AID1619 (SRMLSC, 2009).
Among all 220,000 compounds or so, about 830 (0.38%) were called active.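 The calls were made as follows: active = compound inhibiting the enzyme by more than half at any dose during confirmatory dose-response retesting; inconclusive = strong single-dose inhibitors picked by rank but not retested; inactive = the rest.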 The list is a sample of the results. Entries with a potency or affinity are not part of this list.

Target: Leucine aminopeptidase (Plasmodium falciparum (isolate 3D7)) (UniProt Q8IL11)
Sequence (Q8IL11 whole entry, looked up): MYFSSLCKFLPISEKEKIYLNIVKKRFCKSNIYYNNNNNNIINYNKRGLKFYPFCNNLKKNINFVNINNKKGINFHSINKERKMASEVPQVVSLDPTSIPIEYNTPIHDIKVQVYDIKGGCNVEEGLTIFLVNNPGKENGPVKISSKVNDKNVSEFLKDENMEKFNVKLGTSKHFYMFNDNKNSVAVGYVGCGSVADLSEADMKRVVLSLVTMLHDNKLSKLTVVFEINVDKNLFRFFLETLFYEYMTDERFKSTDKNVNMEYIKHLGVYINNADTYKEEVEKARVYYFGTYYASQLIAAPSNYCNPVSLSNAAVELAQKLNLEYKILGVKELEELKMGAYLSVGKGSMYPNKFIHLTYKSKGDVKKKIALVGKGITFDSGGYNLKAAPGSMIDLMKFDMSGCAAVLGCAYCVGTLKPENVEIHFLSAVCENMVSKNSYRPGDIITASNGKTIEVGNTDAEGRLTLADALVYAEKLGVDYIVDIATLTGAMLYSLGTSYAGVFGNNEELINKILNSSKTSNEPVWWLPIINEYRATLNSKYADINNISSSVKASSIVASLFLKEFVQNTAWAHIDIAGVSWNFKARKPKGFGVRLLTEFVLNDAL
Experiment: P. falciparum M17LAP inhibitors, primary screen, biochemical, fluorogenic H-Leu-NHMec substrate, 1536-well (AID 1619);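 also: plate controls were full reaction with DMSO carrier for no effect and no enzyme background for full effect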
Settings: recombinant M17LAP, H-Leu-NHMec fluorogenic kinetic assay; at 30 µM; active compounds read high

inhibition, inactive:
Cc1ccc(NC(=O)/C(Cl)=C/c2ccccc2)cc1C 0.91%
Cc1ccc(S(=O)(=O)N2CCN(c3ccc([N+](=O)[O-])c(NCCN4CCOCC4)c3)CC2)cc1 3.35%
CC(=O)Nc1nc(C)c(Oc2ccc(Cl)cc2Cl)c(=O)[nH]1 7.16%
Cc1sc(NC(=O)c2cc3ccccc3oc2=O)c(C(=O)OC(C)C)c1-c1ccccc1 5.06%
O=C(O)C1C2CCC(O2)C1C(=O)NCc1ccc(Cl)cc1 (centres undefined) 2.78%
CC(C)OC(=O)c1cc(NC(=O)C2C3CCC(O3)C2C(=O)O)cc(C(=O)OC(C)C)c1 (centres undefined) 2.91%
Cc1sc(NC(=O)C2C3CCC(O3)C2C(=O)O)nc1-c1ccc(CC(C)C)cc1 (centres undefined) 6.67%
O=C(c1cccc(C(F)(F)F)c1)N1CCc2c([nH]c3ccccc23)C1C(F)(F)F (centres undefined) -3.58%
Cc1cc(C)n(C2CC(=O)N(c3cccc(Cl)c3)C2=O)n1 (centres undefined) 10.2%
CCOc1cc(/C=N/n2cnnc2)ccc1OS(=O)(=O)c1ccc(C)cc1 -1.56%
O=C(NCCCN1CCCC1=O)c1cc(NS(=O)(=O)c2ccc(F)cc2)cc(NS(=O)(=O)c2ccc(F)cc2)c1 22.7%
O=C(CSc1ncnc2nc[nH]c12)Nc1ccc(Br)cc1Cl 9.25%
Cc1cccc(NC(=O)CSc2ncnc3nc[nH]c23)c1C 43.9%
Cc1cccc(NC(=O)CSc2ncnc3nc[nH]c23)c1 56.5%
O=C(CSc1ncnc2nc[nH]c12)Nc1ccccc1C(F)(F)F 12%
O=C(O)COc1cccc(NC(=O)C2CCCO2)c1 (centres undefined) 5.81%
C=CCn1c(O)c(N=Nc2nc3ccccc3c(=O)n2-c2ccccc2)c2ccccc21 -2.79%
O=C(CCCO)N/N=C/c1ccccc1[N+](=O)[O-] 8.09%
O=C(CSc1nc(O)c(-c2ccccc2)c(=O)[nH]1)N1CCOCC1 12.3%
CCOc1ccc(N2C(=O)C3Sc4[nH]c(=O)sc4C(c4ccc(OC)c(OC)c4)C3C2=O)cc1 (centres undefined) -5.76%
Cc1ccc(C)c(NC(=O)C2CC3c4ccccc4C2c2ccccc23)c1 (centres undefined) -1.72%
O=C(O)C1CC=C(Cl)CC1C(=O)NCc1ccccc1 (centres undefined) 36.4%
O=C(O)C1CC=CCC1C(=O)Nc1ccccc1C(=O)N1CCN(c2ccc(F)cc2)CC1 (centres undefined) 23.1%
Cc1ccc(N2CCN(C(=O)c3ccccc3NC(=O)C3CC=CCC3C(=O)O)CC2)cc1 (centres undefined) 49.9%
Cc1ccccc1NC(=O)C1CC(Cl)=CCC1C(=O)O (centres undefined) 43.5%
Cc1cc(NC(=O)C2CC=CCC2C(=O)O)no1 (centres undefined) 41.7%
O=C(NCCN1CCN(c2cccc(Cl)c2)CC1)C1CCCN(S(=O)(=O)c2cnc[nH]2)C1 (centres undefined) -4.03%
NC(=O)CN1CCN(c2ccccc2F)CC1 4.96%
C/C(=N/NC(=O)c1cn(-c2cccc(C)n2)cn1)c1ccc(C)cc1 -2.51%
CCOC(=O)c1ccc(-n2c(CN(CC)CC)nc3ccc([N+](=O)[O-])cc3c2=O)cc1 2.23%
Brc1cc2[nH]cnc2c2ccccc12 4.81%
Cn1c(N)c(C(=O)COc2ccc(C#N)cc2)c(=O)n(C)c1=O 7.75%
O=c1c(N2CCOCC2)coc2ccccc12 9.22%
CCCCc1sc(-c2c(C#N)c(N)nc3c2CCCCC3)cc1[N+](=O)[O-] 1.41%
O=C(CN1C(=O)C2C3C=CC(C4CC34)C2C1=O)Nc1cccc2ncccc12 (centres undefined) 6.24%
O=C(CN1C(=O)C2C3C=CC(C4CC34)C2C1=O)NCc1ccco1 (centres undefined) 1.4%
CCOc1ccc(-n2c(Cc3cc(=O)[nH]c(=O)[nH]3)nnc2SCc2cccnc2)cc1 6.43%
COc1ccc(N2CC(O)(c3ccc(C)cc3)[N+]3=C2CCCC3)cc1 (centres undefined) 1.14%
COCCOC(=O)c1cc(C(=O)c2cc(Cl)ccc2O)coc1=N 12.5%
COC(=O)c1cc(C(=O)c2cc(Cl)ccc2O)coc1=N 10.7%
CC(C)OC(=O)c1cc(C(=O)c2cc(Cl)ccc2O)coc1=N -2.46%
CC(C)OC(=O)c1cc(C(=O)c2cc(Br)ccc2O)coc1=N 0.53%
Cn1c(CC(=O)c2ccc(Br)cc2)[n+](C)c2ccccc21 2.42%
Nc1nc(CSc2ncn[nH]2)nc(Nc2ccc(F)cc2)n1 -4.26%
O=S(=O)(c1ccc2c(c1)OCCO2)N1CCC(n2nnc3cc(F)ccc32)CC1 4.13%
CC1(C)CC(=O)c2sc(NS(=O)(=O)c3ccc(Br)cc3)nc2C1 18.8%
CC1(C)CC(=O)c2sc(NS(=O)(=O)c3ccc(F)cc3)nc2C1 48.1%
c1ccc(-c2nc3nc4ccccc4nc3n2Cc2ccco2)cc1 1.08%
COc1ccc(-c2noc(CCCC(=O)N3CCOCC3)n2)cc1 -3.55%
CCOc1cc(/C=N/N=C2/NC(=O)C(CC(=O)O)S2)ccc1OCc1ccc(Cl)cc1 (centres undefined) 5.31%
COc1cc(/C=N/N=C2/NC(=O)C(CC(=O)O)S2)ccc1OCc1ccc(Cl)cc1 (centres undefined) 23.2%
CCOc1ccc2[nH]c(=O)c(CN(CCO)C(=O)CC)cc2c1 -5.26%
COC(=O)c1oc2ccc(Br)cc2c1NC(=O)c1ccccc1 14.5%
Nc1c(C(=O)c2ccccc2)oc2ccc(Br)cc12 -7.77%
C=CCNCCOc1c(C)cc(C)cc1Cl 20.1%
CC1(C(=O)OCC(=O)Nc2ccccc2)CC1(Cl)Cl (centres undefined) 1.25%
CCN(C(=O)Cn1cnc2cc([N+](=O)[O-])ccc2c1=O)C1CCS(=O)(=O)C1 (centres undefined) 12.2%
Oc1ccc(-c2cccc(-c3ccc(O)cc3)n2)cc1 1.28%
Cc1ccc(-c2nc(N=Nc3ccc(O)cc3)n[nH]2)cc1 12.9%
CCOc1ccc(/C=C2\SC(=S)N(CCC(=O)O)C2=O)cc1 6.65%
O=C(O)c1ccc(N2C(=O)CC(N3C(=O)/C(=C/c4ccc(Cl)cc4)SC3=S)C2=O)cc1 (centres undefined) 6.02%
Cc1ccc(NC(=O)/C=C/c2ccco2)nc1 11.5%
O=C(Nc1ccccc1N1CCCC1)c1ccc([N+](=O)[O-])cc1Cl 9.68%
CCCCN1C(=O)/C(=C/C=C2\SCCN2C)SC1=S -4.21%
CCN1C(=O)/C(=C/C=C2/SCCN2C)SC1=S -8.41%
Cc1ccc(S(=O)(=O)N(CC(=O)Nc2ccccc2C(=O)O)c2ccccc2)cc1 4.48%
Cc1ccc(S(=O)(=O)N(CC(=O)Nc2ccccc2C(=O)O)c2ccccc2C)cc1 2.3%
COc1ccc2sc(C)[n+](C)c2c1 -2.85%
COc1ccc(N2C(=O)c3ccccc3C2=O)cc1 -7.95%
COc1ccc(C(O)(C(=O)NNc2ccc(C)cc2)c2cccs2)cc1 (centres undefined) 15.2%
O=[N+]([O-])c1ccc(-c2cc(-c3ccncc3)nc3ccc4ccccc4c23)cc1 -5.09%
CC1=C(O)C(=O)OC1c1c(Cl)cccc1Cl (centres undefined) -5.75%
CCCCSc1nc(C)[nH]c1[N+](=O)[O-] -54.3%
COc1ccccc1Nc1ncnc2nc[nH]c12 38.3%
Cc1ccc(Nc2ncnc3nc[nH]c23)cc1Cl 6.48%
Cc1ccc(-c2nnc(SCC(=O)N/N=C/c3c(C)nn(-c4ccccc4)c3C)n2-c2ccccc2)cc1 -0.81%
CC(Sc1ccc(Cl)cc1)C(=O)Nc1ccc(S(=O)(=O)N2CCOCC2)cc1 (centres undefined) 1.19%
CC(Sc1ccccc1)C(=O)Nc1ccc(S(=O)(=O)N2CCOCC2)cc1 (centres undefined) 11.8%
CCc1ccccc1NC(=O)C1C(c2ccccc2)C1(Cl)Cl (centres undefined) -8.78%
O=C(Nc1ccccc1NC(=O)c1c(F)c(F)c(F)c(F)c1F)c1c(F)c(F)c(F)c(F)c1F 8.25%
CC(C)N(Cc1nc(-c2ccc3c(c2)OCO3)no1)Cc1nccn1C -7%
Cc1[nH]nc2c1C1(CCN(Cc3ccccc3)CC1)C(C#N)=C(N)O2 42.9%
CC(C)c1[nH]nc2c1C1(CCN(Cc3ccccc3)CC1)C(C#N)=C(N)O2 30.2%
Cc1sc(NC(=O)c2cccc([N+](=O)[O-])c2)c(C(N)=O)c1-c1ccc(C(C)(C)C)cc1 6.91%
Cc1csc(NC(=O)[C@@H]2CCCN2C(=O)c2cccs2)n1 -1.96%
CC1=C(C(=O)OCc2ccccc2)C(c2ccc(Cl)cc2)NC(=O)N1CCCCCC(=O)O (centres undefined) 47.3%
CC1=C(C(=O)OCc2ccccc2)C(c2ccc(Cl)cc2Cl)NC(=O)N1CCCC(=O)O (centres undefined) 0.51%
N#Cc1ccc(C(=O)CSc2n[nH]c(=O)n2Cc2ccco2)cc1 -0.26%
COc1ccc(Cc2nnc(NS(=O)(=O)c3ccccc3)s2)cc1 52.4%
COc1ccc(Cc2nnc(NS(C)(=O)=O)s2)cc1 11.1%
COc1ccc(NC(=O)c2cccs2)cc1 -8.71%
O=C(Nc1cccc(Oc2ccc(C(=O)O)c(C(=O)O)c2)c1)c1ccc(-c2ccccc2)cc1 38.5%
O=C(O)COc1ccc(NC(=O)c2cccs2)cc1 16.1%
Cc1cccc(Oc2ccc(NC(=O)c3ccccc3C(=O)O)cc2)c1 2.06%
